B1: GBRAPL2_175_7341 (protein)
chain: AAYEKLLKEIIELLDELAEKADDEVSDLLEAAAAVLETDGLAGAGRAAKLVAEAAKEAADNPKLQAALKEVAAALKAIADGAAPEEVEKLLKKAKAILKE
B2: GBRAPL2_53_7343 (protein)
chain: MIEVDIAHPDKEVMAAAVEAVFDILERAGVEARVTVTKEDGTVVELEGPLEEVRAQAVALAKATEVLVRIELPDEAEEVVEEIEDEALAKGATVSVERIP
B3: GBRAPL2_53_7363 (protein)
chain: MYEVEVEHPDKEKLLRAAEKIAEIAEKHGLKITVTFVKEDATVEVHTADAKEALKIAKENIEKGDVILTVRLPDSLEEVREELIDAAAEEGAVVSVTELP
B4: GBRAPL2_53_7351 (protein)
chain: MYRVLIGHPDKEVMVKALEKVFEILEEAGVEAKVKVTKEDGTVIELEGPIKEIKEETLKLAKEQPILVEIELPDEAEEVVEKIVDAALEAGATVSVEKVE
B5: GBRAPL2_43_7342 (protein)
chain: MTEIEKKAIEEAREALEEKLDLDGVKEYEEEVEIRKEGDRTIAIVKATSKETGKEYYAVAVYDKNGELLVVVVSSDLERALKAAEDLIELGERDTYVLLP
B6: GBRAPL2_53_7355 (protein)
chain: MVEIDIGHPDKEVMVKALEEVFDLIEKAGAEVEVIVTKEDGTVIKLTGSVEEIREKVIALAREQPILVTILLKEKNEKLVEEMVDAALKAGATVSVEELP
B7: GBRAPL2_53_7356 (protein)
chain: MLELEIAHPDKEIMAKAVEEIFNLLKEENVEAEVTVTTENGEVIKLTGDIEEIKKKVVELAKKQPILVSIKLPDSAEEVVEKMEDIALELGATVSVSRLE
B8: GBRAPL2_54_7372 (protein)
chain: MTIVEIEATFIAEGSDEELERIEEVALRELKKLAERLKKEFGAESEISSEREDGVLSVTVKITTEKENVDEVLDLLEETRERISRETGRPVSLVIGIKEL
B9: GBRAPL2_53_7361 (protein)
chain: MIEIDIAHPDPAVVKKAAEKIFDVAEENGVEVEVEVTTEDGTVTRLTGSIEEIREKVTAMAAKQPVLITIYLPDEAEETAEEIEDIALEEGATVSREVLP
B10: GBRAPL2_54_7370 (protein)
chain: ETIIEIEATFIAEGSEEELEEVEKVALEKLAELSEKLKKEFGAESEISSERENGVLSVTVKITTKKEDLDKVLDLLEETRDEISKETGKKVSLVIGIKEL
B11: GBRAPL2_54_7368 (protein)
chain: MIEVEITVVMKRENFLKHKELIKKILLEKVEELKKEHPDLIEKILEIEEEEYPDVGLLSIKILAKPEAEDLIRDLAEEIQKELEKKTGEKVHVVVAFGEL
B12: GBRAPL2_53_7346 (protein)
chain: MKKVDIAHPDKEKLAKTLEEIFKILEENGVKAKVTVTTEDGNVIVLEGDLEEIREKTVKLAKETEVLVEIELPDDAEETVEKIIDVALKNGATVSVDGLE
B13: GBRAPL2_53_7344 (protein)
chain: MIEVDIAHPDKEVMAKAVEAVFDILEEAGVEAEVEVTKEDGTVERLRGPLEEVREKAVKLAKETEVLVTIRLPDSAEEVVEKIEDEALKHGATVSVKRLE
B14: GBRAPL2_53_7354 (protein)
chain: MIAIEIGHPNKEVMVEALKKVFEIIKKAGEKVEVEVTLEDGTVIKLEGSVEEIEEKVLELAKKQPILVTIYLPEKNEELVEEIEDAALEAGATVSVEELP
B15: GBRAPL2_54_7371 (protein)
chain: ETTVEIEATFLAEGTPEELARVRAVALEELEELKKELKEKFGAESEISAEEEDGVLSVTVTITTKKENLDEVLDLLEATRDRIAARTGLPVALVIGIKEL
B16: GBRAPL2_53_7362 (protein)
chain: MWLVEVEHPDKEKLLKAAKEIFKIAKENGLKVTVKFVKEDGTVEEKTLNAEEALKYVEEKVKEGDVILEIELPDSLEEAKEKIIDAAAKHGAVVSVEELE
B17: GBRAPL2_53_7358 (protein)
chain: MLVVEIAHPDPAVVKEAAKKILAVIKEDGVEAKVTVTTENGEVKVLTGDIDKIEAEVTALAAKQPVLISIELPDSAEETVEKMEDIALEAGATVSVYREP
B18: GBRAPL2_53_7347 (protein)
chain: MIEIDIAHPDKEVMAETLEEIFDVLKKAGVEAKVTVTTENGEVIVLEGDLDEIKEKVVELAKKTNILVTIELPEDAEEVVEEIIDIALEKGAAVSVDGLE
B19: GBRAPL2_53_7350 (protein)
chain: MYVIEIAHPDKETLAKAIEAIFDKLIEAGVEAKITVTLEDGTVIKLEGSLEEQKKKAVALAKETNVLVEIELPDSAKEVVEELEDIALKEGATVSVEKLE
B20: GBRAPL2_53_7349 (protein)
chain: MYEVEIAHPDKEVLAAAIEAIFDKIEEAGVEAEVEVTLEDGTVIKLEGPIEEQKEEAVALAKETDVLVTIKLPDEAEELVEELEDIALEKGATVSVEKLE
B21: GBRAPL2_54_7369 (protein)
chain: MKIVEVTFVAEREFFLANRERIRAAALATYAELRKRLPDKVGELLSEEYSETPDYGSLSLDIEVDESALDEVIDAFEATRDALSAELGHPVHVVIGIGDK
B22: GBRAPL2_53_7367 (protein)
chain: MTLVEVEHPDKEKLLKAAEKIAEIAKKLGVNITVIFVKSDGSVERFTANAEEALKIAREKIKEGDVIIEVELEDSQEEALEEIIDAAAEAGAVVSVEKLP
B23: GBRAPL2_53_7364 (protein)
chain: MYLVEVEHPDKEKLLKAAEEIAKIAKKHNLKITVIFVKEDGTVERYTANAEEALKIAKEWIEKGDVILEVKLPDSLEEVKEEIIDAAAKNGAVVSVEELE
B24: GBRAPL2_53_7366 (protein)
chain: MTEVEIEHPDKEKMLKAAKKVFELVKERNLKVTVIYVDENANVTRVTANAEEALKIAEEWIEKGDVILEVILPDSEEELKEKIIDIAAENGAVVSVEELE
B25: GBRAPL2_53_7365 (protein)
chain: MTLVEVEHVDPEKMRAAAKKIAEVAKKHGLKIKVVFVDDEANVTEVTANAEEALKIAEEWIEKGHVILEVELPDDLEEVKEEIIDIAAEEGAVVSVEELE
B26: GBRAPL2_53_7359 (protein)
chain: MIEIDIAHPDKAVVKEAADKIFDVVEENGVEVEVTVTDENGTVTKLTGSVEEIREKVTAMAAKQPVLITIKLPDSAKETAEKIEDIALEKGATVSREELE
B27: GBRAPL2_53_7345 (protein)
chain: MIVVDVAHPDKEVMAEAVEAIFDILEENGVEAKVTVTLEDGTVVELEGPLDEVRKKAVELAKKSEVLVEIELPDSAEETVEKLEDVALEKGATVSVERIP
B28: GBRAPL2_53_7348 (protein)
chain: MYVVEIAHPDRDVLAAAIEAVFDLIEEAGVEAEVTVTLEDGTVIKLEGPISEVKERAVALAKETDVLVEIKLPDEAEEVVEELEDIALEKGATVSVEKLE
B29: GBRAPL2_53_7353 (protein)
chain: MIEVDIAHPDPEVMARALEKIFDIIKEAGQKVTVTVTTEDGTVITLTGDIDTIRAETVALAKQQPILVRIELEEEDEEVAEKVVDAALEEGATVSVERVE
B30: GBRAPL2_175_7340 (protein)
chain: SAYEALLKEIIKLLLELSEKANDEVSDLLDAAAAVLETDGLAAAGRAAALVAEASKEAADNPQLQAALAKLAAALKALAAGAAPEEVEKLLKEAKAITKK
B31: GBRAPL2_53_7360 (protein)
chain: MIVIDIAHPDKEVVKKAAEKIFDIVKEAGVEVEVTVTTEDGKVEKLTGSVDDIKAKVTELAAKQPVLIEITLPDSAKETAEKIVDVALEEGATVSVEELE
B32: GBRAPL2_53_7357 (protein)
chain: MLRLSIAHPDPAVVAEALRRIFEILREAGVEAEVVVTLEDGTVVRLTGDLDEIEARVTELAAKQPVLVDIYMPDSAEETVEEMEDAALDAGATVSVERVP

Molecular target: GABARAPL2, P60520
Sequence (P60520 whole entry, the tested form may be a part): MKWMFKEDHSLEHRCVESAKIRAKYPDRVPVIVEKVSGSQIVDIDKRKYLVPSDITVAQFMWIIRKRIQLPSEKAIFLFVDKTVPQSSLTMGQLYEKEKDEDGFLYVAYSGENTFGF
Experiment: median log2 fold change of GCK-ALFA target abundance (FLAG IP / Myc IP barcode read proportion) (log2 ratio); each designed protein is fused to an ALFA-tag nanobody in HEK293 cells to bring the named protein to FLAG-tagged glucokinase (GCK); Myc marks an untargeted standard; higher = target protein stabilised (more abundant)
Details: target protein: 3xFLAG-MCP-GCK-ALFA reporter; HEK293 landing pad (RPLP)
Procedure, shortened: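 HEK293 landing-pad cells received a recombined binder library fused to the ALFA nanobody and were induced with 2 μg mL^−1 doxycycline, then transfected with a plasmid encoding a FLAG-tagged target and a Myc-tagged standard. Lysates were collected after 48 h for anti-FLAG and anti-Myc immunoprecipitation, and the circular RNA barcodes were reverse transcribed, amplified and sequenced. Target abundance for each binder is the median log2 ratio of FLAG to Myc barcode read proportions. Barcodes had to reach a proportion of at least 10^−7 in both replicates, each binder needed at least 3 barcodes per replicate, a pseudocount of 10^−6 was applied, and the two replicates were pooled.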

Binder | median log2 fold change
B1 | 0.142
B2 | 0.199
B3 | 0.174
B4 | 0.157
B5 | 0.125
B6 | 0.379
B7 | 0.229
B8 | 0.186
B9 | 0.219
B10 | -0.0409
B11 | -0.39
B12 | 0.2
B13 | 0.23
B14 | 0.166
B15 | -0.0591
B16 | 0.16

Binder | median log2 fold change
B17 | 0.217
B18 | -0.185
B19 | 0.177
B20 | 0.0915
B21 | -0.231
B22 | 0.299
B23 | 0.221
B24 | -0.0323
B25 | 0.0119
B26 | 0.276
B27 | 0.0792
B28 | 0.152
B29 | 0.275
B30 | 0.217
B31 | 0.111
B32 | 0.126
